# Source: PubChem (several laboratories)
# Only some compounds are listed: those with a hit (about 3.2% of all), similar ones and a draw of the others.
# EWS-Fli block: EWS/Fli transcriptional activity inhibition. A673 NR0B1-luciferase reporter, viability-normalised. inhibition, % at 12.6 µM. 350,000 tested, 0.67% active;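 active = mean inhibition of at least 50% after viability correction, with every replicate also passing that limit; inconclusive = mean reaches 50% but only one of two replicates passes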;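 also: firefly luciferase signal divided by Alamar Blue viability fluorescence both relative to DMSO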
# TWEAK-Fn14 inh: blocks TWEAK-Fn14 interaction in a reporter cell assay | TWEAK-stimulated Fn14 reporter cells, luciferase luminescence, 8 h | inhibition, % at 10 µM | 360,000 tested, 2% active; in the data active = inhibition above about 50%
# PAX8 reporter: PAX8 transcriptional activity inhibition; RMG-I TPO-luciferase reporter, SteadyGlo, 24 h; 360,000 tested, 1.2% active; AID 652154; inhibition, % at 12.6 µM;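 active = mean replicate inhibition at least 60% with every replicate also reaching 60%; inconclusive = only one of the two criteria is met; inactive = mean below 60% and not all replicates reaching 60%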;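 also: luciferase light reporting Pax8 driven TPO promoter activity; plate controls were median of neutral control wells for no effect and mitoxantrone controls for full effect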
# TROY NFkB inh: blocks TROY-dependent signaling in reporter cells | Q293 LMP1-TROYcd NF-kB luciferase reporter, 4 h | 360,000 tested, 0.98% active | inhibition, % at 10 µM;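 active = compounds whose plate-normalised and pattern-corrected inhibition of the luciferase reporter signal at the single screening dose is 50% or more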
# EBV LMP1 NFkB: inhibitors of Epstein-Barr LMP1-induced NF-kappaB reporter. 350,000 tested, 0.69% active. LMP1-induced NF-kappaB luciferase reporter cells, luminescence. inhibition, % at 12.5 µM. AID 504558; in the data active = inhibition above about 41%; inconclusive = no clear call, values can overlap the other calls;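 also: 0% = neutral control wells and 100% = reference inhibitor control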
# LGR2 inh: inhibitors of bursicon-induced Drosophila LGR2 receptor cAMP signaling. inhibition, % at 9.99 µM. HEK293 LGR2, CRE-luciferase, bursicon-stimulated, 4 h. AID 720647. 380,000 tested, 0.35% active;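 active = drop in luminescence signal, shown as inhibition above about 50% in the replicate tests, limit read from the data, passing the limit was not always enough; inconclusive = probably only some replicates passing the limit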;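 also: agonist challenge used bursicon conditioned medium at about half maximal strength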
# DNA binding: small molecule DNA binding by fluorescence polarization; shares compounds with EWS-Fli block; AC35, µM (highest dose often 68 µM), for the others: at the top dose activity change, negative = DNA binding; salmon sperm DNA acridine orange fluorescence polarization; 640 tested, 2% active;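 active = fitted curve reaches a 35% signal fall AC35 below twice the sample's top valid tested dose, actives reach about 48 µM in these data; inactive = the rest, including activity in the rising direction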;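 also: lower polarization ratio signals compound binding to DNA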
# Starred values were filed as active, the others as inactive; ? = inconclusive; . = not tested or not shown.
SMILES,EWS-Fli block,TWEAK-Fn14 inh,PAX8 reporter,TROY NFkB inh,EBV LMP1 NFkB,LGR2 inh,others
COc1ccc(C(=O)Nc2nnc(SCC(=O)NC3CCCC3)s2)c(OC)c1,.,74.1*,-232.3,-24.7,38.8,-41.8,
Cc1ccc(/C=C2\SC(=S)N(CCCC(=O)NNC(=O)c3ccccc3O)C2=O)cc1,82.2*,87.2*,63.7*,69.1*,54.6*,1.0,DNA binding=9.1%
O=C(Nc1ccncc1)Nc1ccncc1,17.6,10.8,-2.5,13.7,-5.7,4.7,
CCOc1ccc(-c2cc(CCCC(=O)Nc3cccc(OC)c3)no2)cc1,64.1*,56.7*,1.0,23.7,46.6*,-17.3,
C[C@H]1CN([C@@H](C)CO)C(=O)Cc2cc(NC(=O)CCCN(C)C)ccc2O[C@@H]1CN(C)C(=O)Nc1ccc2c(c1)OCO2,.,.,-20.1,.,.,-0.4,
CCCN(C)C[C@@H]1Oc2cc(C3=CCCCC3)ccc2S(=O)(=O)N([C@@H](C)CO)C[C@@H]1C,8.9,.,25.0,.,.,12.8,
O=C(CCN1CCCCC1)NCC[C@H]1CC[C@H](NC(=O)Cc2cccnc2)[C@H](CO)O1,-2.7,.,-2.2,.,.,4.1,
C[C@@H]1CN([C@H](C)CO)C(=O)c2cc(-c3ccccc3F)cnc2O[C@H]1CN(C)Cc1cccc(F)c1,21.1,.,3.7,.,.,.,
Cc1noc(C)c1S(=O)(=O)Nc1ccc2c(c1)C(=O)N([C@@H](C)CO)C[C@@H](C)[C@H](CN(C)Cc1ccncc1)OCCCC[C@@H](C)O2,-3.2,.,-3.3,.,.,4.7,
CCC(=O)Nc1ccc2c(c1)C(=O)N(C)C[C@H](OC)[C@@H](C)CN(C(=O)C1CC1)[C@@H](C)CO2,-1.9,.,-11.5,.,.,14.5,
Cc1ccc2sc(-c3ccc(NC(=O)/C=C\C(=O)O)cc3)nc2c1,35.8,55.0*,-63.9,48.3,-8.8,?,
C[C@H](CO)N1C[C@H](C)[C@H](CN(C)Cc2ccc(Oc3ccccc3)cc2)Oc2ccc(NC(=O)CCCCCC(=O)Nc3ccccc3N)cc2CC1=O,60.5*,.,16.4,.,.,0.9,DNA binding=-12.0%
Cc1cc(C)nc(N/C(=N\S(=O)(=O)Cc2ccccc2)Nc2ccccc2Br)n1,.,-19.1,10.9,12.0,54.6*,19.7,
COc1ccc2nc(NC(=O)C3CCN(S(=O)(=O)c4cccs4)CC3)sc2c1,.,55.0*,.,54.3*,13.2,.,
COc1cc2ccccc2cc1C(=O)N1CCN(C(C)=O)CC1,8.0,-0.5,7.8,11.4,3.1,20.4,
N#C[C@H]1[C@H](c2ccc(-c3ccccc3F)cc2)[C@@H](CO)N1C(=O)c1ccccn1,57.0*,.,-6.6,.,.,-23.3,DNA binding=-11.5%
COc1ccc(-c2ccc3c(c2)[C@H]2[C@H](CCN2C(=O)C2CCCCC2)[C@H](CO)N3C)cc1,1.6,.,22.9,.,.,21.4,
C[C@H](CO)N1C[C@H](C)[C@H](CN(C)Cc2ccc(-c3ccccc3)cc2)Oc2c(NS(=O)(=O)c3ccc(Cl)cc3)cccc2C1=O,-0.2,.,6.4,.,.,19.6,
CN(C)CC#Cc1ccc([C@H]2[C@H](CO)N3C(=O)CN(C(=O)c4cccc(F)c4)C[C@@H]23)cc1,7.8,.,-9.7,.,.,-18.1,
C/C=C/c1ccc([C@H]2[C@@H](CO)N(C(=O)CC3CC3)C23CN(S(C)(=O)=O)C3)cc1,11.2,.,-9.2,.,.,7.1,
O=C(NCc1ccc(F)cc1)N1[C@H]2CC[C@@H]1C=C(c1ccc(F)cc1OCc1ccccc1)C2,53.9*,18.7,-22.4,23.2,5.6,20.0,DNA binding=-9.2%
COc1ccc(NC(=O)c2cnn(-c3ccccc3)c2C)cc1,-16.5,50.2*,-74.1,-14.6,18.7,.,
C[C@H]1CN([C@@H](C)CO)C(=O)Cc2cc(NC(=O)CCCCCC(=O)Nc3ccccc3N)ccc2O[C@H]1CN(C)Cc1ccc(Cl)c(Cl)c1,50.5*,.,52.9,.,.,-4.8,DNA binding=-6.7%
CN(C)C(=O)c1ccc(-c2ccccc2[C@@H]2[C@@H](CO)N(C(=O)C3CC3)[C@H]2C#N)cc1,60.6*,.,.,.,.,-6.0,DNA binding=-3.6%
BrC(=C\c1ccccc1)/C=N/n1cnnc1,67.5*,71.6*,95.3*,16.1,?,85.7*,DNA binding=-8.0%
SMILES,EWS-Fli block,TWEAK-Fn14 inh,PAX8 reporter,TROY NFkB inh,EBV LMP1 NFkB,LGR2 inh,others
C[C@@H]1CCCCO[C@@H](CN(C)Cc2ccc3c(c2)OCO3)[C@H](C)CN([C@H](C)CO)C(=O)c2cc(NC(=O)Nc3ccc(C(F)(F)F)cc3)ccc2O1,42.7,.,51.4,.,.,23.0,
C[C@@H]1CN([C@@H](C)CO)C(=O)c2cc(NC(=O)Nc3cccc4ccccc34)ccc2O[C@@H](C)CCCCO[C@@H]1CN(C)S(=O)(=O)c1ccccc1,7.7,.,4.0,.,.,0.4,
CCCNC(=O)N1C[C@@H]2[C@H](c3ccccc31)[C@H](CO)N2Cc1ccc(F)cc1,6.7,.,2.9,.,.,-9.9,
COc1ccc(NC(=O)CCc2nc3ccccc3s2)c(OC)c1,-10.7,-24.5,24.0,-0.6,8.3,-37.4,
O=C(O)c1cccc(Nc2nc(-c3ccc([N+](=O)[O-])cc3)nc3ccccc23)c1,-11.5,46.6,1.1,-5.0,0.6,-4.6,
Cc1ccc(S(=O)(=O)N(C)C[C@@H]2OCCCC[C@H](C)Oc3ccc(NS(=O)(=O)c4cccs4)cc3C(=O)N([C@H](C)CO)C[C@H]2C)cc1,11.3,.,77.9*,.,.,4.5,
CC(=O)N1c2ccc(S(=O)(=O)NCC3CCC(C(=O)Nc4cc(C)ccn4)CC3)cc2CC1C (configuration not stated),.,55.9*,5.4,29.5,-4.2,30.9,
COC(=O)/C=C1\S/C(=N\N=C\CC(=O)OC)NC1=O,8.0,-3.0,0.7,16.4,1.1,.,
COc1ccc(S(=O)(=O)Nc2ccc3c(c2)C(=O)N([C@H](C)CO)C[C@@H](C)[C@@H](CN(C)CC2CCCCC2)OCCCC[C@H](C)O3)cc1,55.8*,.,16.8,.,.,2.8,DNA binding=-11.6%
CCCNC(=O)N1[C@H](C#N)[C@H](c2ccc(C#Cc3cccc(F)c3)cc2)[C@H]1CO,60.6*,.,19.6,.,.,3.5,DNA binding=-0.6%
CC(C)CC1(C(=O)NCCN2CCOCC2)C=CCN1C(=O)c1ccccc1 (configuration not stated),0.9,6.1,-2.7,-26.5,1.2,-22.8,
CC(=O)N(C)C[C@@H]1Oc2ncc(C3=CCCC3)cc2C(=O)N([C@@H](C)CO)C[C@@H]1C,-3.0,.,.,.,.,-7.8,
Cc1c(C)n(CC(O)CN2CCCCC2)c2ccccc12 (configuration not stated),.,8.6,14.5,-17.7,1.1,.,
C[C@@H]1CCCCO[C@H](CN(C)Cc2ccc(C(F)(F)F)cc2)[C@@H](C)CN([C@@H](C)CO)C(=O)c2cc(NC(=O)Nc3ccc4c(c3)OCO4)ccc2O1,49.6,.,65.2*,.,.,19.1,
CCCNC(=O)N1[C@H](C#N)[C@H](c2ccc(C#Cc3ccc(F)cc3)cc2)[C@H]1CO,70.7*,.,52.2,.,.,52.6*,DNA binding=2.7%
Cc1noc(C)c1S(=O)(=O)Nc1ccc2c(c1)CC(=O)N([C@H](C)CO)C[C@@H](C)[C@H](CN(C)C(=O)Nc1cccc3ccccc13)O2,4.3,.,.,.,.,3.0,
O=C(O)C1CCCCC1C(=O)N1CC=C(c2ccccc2)CC1 (configuration not stated),.,79.7*,.,67.9*,12.4,29.8,
